# Experimental data: PubChem BioAssay (NCI)
# This is part of a sample that, as a whole, favours compounds with a hit. Of some 83,000 tested, about 20% had one in any assay.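 Plates (96-well) were seeded with cells, treated with compound at one concentration, and incubated for 48 hours before percent growth was determined.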 A number with no mark means an inactive call. The source made the active and inactive calls. Rule for the calls: active = growth percent below 10; inactive = the rest.
# Experiments:
# Experiment in all cases: NCI-60 one-dose screen, 48 h (100 = growth as untreated, 0 = no growth, -100 = all killed)
# Settings in all cases: 10 µM unless noted
# NCI-H23 lung = tested on: NCI-H23 lung
# NCI-H226 lung = tested on: NCI-H226 lung
# NCI-H322M lung = tested on: NCI-H322M lung
# HOP-62 NSCLC = tested on: HOP-62 NSCLC
# NCI-H460 lung = tested on: NCI-H460 lung
# HOP-92 NSCLC = tested on: HOP-92 NSCLC
# NCI-H522 lung = tested on: NCI-H522 lung
# A549/ATCC NSCLC = tested on: A549/ATCC NSCLC
# 786-0 renal = tested on: 786-0 renal
# COLO 205 colon = tested on: COLO 205 colon
# DU-145 prostate = tested on: DU-145 prostate
# K-562 leukemia = tested on: K-562 leukemia
# MALME-3M melanoma = tested on: MALME-3M melanoma
# MDA-MB-231 breast = tested on: MDA-MB-231 breast
# RXF 393 renal = tested on: RXF 393 renal
# SF-268 CNS = tested on: SF-268 CNS
# SF-295 CNS = tested on: SF-295 CNS
# SF-539 CNS = tested on: SF-539 CNS
# UACC-257 melanoma = tested on: UACC-257 melanoma
# M14 melanoma = tested on: M14 melanoma
Compound,growth (NCI-H23 lung),growth (NCI-H226 lung) [%],growth (NCI-H322M lung) [%],growth (HOP-62 NSCLC),growth (NCI-H460 lung),growth (HOP-92 NSCLC),growth (NCI-H522 lung),growth (A549/ATCC NSCLC) [%],growth (786-0 renal),growth (COLO 205 colon),growth (DU-145 prostate),growth (K-562 leukemia),growth (MALME-3M melanoma),growth (MDA-MB-231 breast),growth (RXF 393 renal),growth (SF-268 CNS),growth (SF-295 CNS),growth (SF-539 CNS),growth (UACC-257 melanoma),growth (M14 melanoma)
COc1cc2cc(Oc3ccc(NC(=O)Nc4ccc(F)c(C(F)(F)F)c4)cc3)c(C)nc2cc1OCCN1CCOCC1,0.421% (active),36.6,60.7,24.4%,7.19% (active),-12.9% (active),13.6%,12.7,35%,-6.62% (active),23.3%,9.96% (active),22.7%,39.6%,40.3%,32.1%,0.809% (active),45.1%,12%,16.7%
CC(=O)CC(c1ccccc1)c1c(C)[nH]c2ccccc12 (stereo not given),81.9%,89.7,100,93.1%,106%,94.3%,94.4%,99.5,104%,107%,110%,87.2%,100%,103%,104%,94.8%,102%,93.4%,94.8%,94.4%
CC(C)(C)NC(=O)C(OC(=O)c1cccc(Cl)c1)c1ccc(Cl)cc1 (stereo not given),101%,94.9,98,80.9%,106%,93.8%,71.1%,90.9,99.2%,103%,103%,92.5%,103%,112%,111%,100%,98.1%,95.1%,97.1%,94.1%
CCOc1cccc(NC2=C(Br)C(=O)C(C)=C(C)C2=O)c1,67.5%,72,96.2,83.6%,100%,-8.14% (active),80.5%,103,104%,123%,104%,0.431% (active),91.4%,34.3%,113%,94.1%,101%,94.9%,68%,87.1%
COc1cc2cc(Oc3ccc(NC(=O)Nc4cc(C(F)(F)F)cc(C(F)(F)F)c4)cc3)c(C)nc2cc1OCCN1CCOCC1,7.96% (active),40.2,49.5,28.8%,9.99% (active),-14.2% (active),15%,11.8,30.9%,-22.9% (active),24.9%,6.68% (active),28.1%,1.49% (active),26%,27.8%,7.59% (active),38.5%,7.28% (active),17.6%
CC(=O)OC[C@H]1OC(Sc2sc(C(=O)c3ccc(C)cc3)c(N)c2-c2nc3ccccc3s2)[C@H](OC(C)=O)[C@@H](OC(C)=O)[C@@H]1OC(C)=O (stereo not given in full),56.1%,30.3,81.3,61.5%,43.7%,58.8%,82.1%,81.9,47.4%,92.2%,42.1%,68.4%,43.9%,30%,53.5%,71%,73.6%,28.2%,79.3%,65.7%
Cc1ccc(C(=O)NCCNc2nccc(-c3c(-c4cccc(F)c4)nc4sccn34)n2)cc1,70.5%,36.4,64.8,86.1%,34.8%,74.8%,72.2%,31.2,60.8%,27.6%,62.9%,48.7%,47.3%,72.5%,39.9%,60%,62.5%,90.1%,75.1%,44%
Cc1nc2ccccc2n1CC1C(=O)NC(=O)NC1=O,102%,114,95.5,105%,111%,97.8%,94.4%,96.4,103%,115%,117%,94.8%,106%,114%,123%,106%,102%,100%,101%,110%
O=C(/C=C/c1cccc2ccccc12)c1ccc(NC(=O)c2ccccc2CN2C(=O)c3ccccc3C2=O)cc1,67.3%,93.4,79.7,94.2%,79.9%,80.2%,68.4%,78.6,97%,101%,42.7%,20.2%,79.6%,58.4%,91.5%,75.4%,96.4%,90.2%,88%,72.8%
CCOC(=O)C1=C(N)Oc2c(sc3c(CC)cccc23)C1c1ccc(F)cc1 (stereo not given),47%,49.5,67.2,32%,17%,63.5%,26.4%,47.4,35.4%,51.1%,46.3%,10.7%,42.1%,73.1%,-4.56% (active),48.9%,11.8%,13.4%,55.7%,38.2%
COc1cccc2c(=O)c3c(sc12)c(NCCCN)nc1ccccc13,59.7%,63.4,64.4,53.2%,-30.1% (active),45.7%,56.5%,36.3,68.2%,-24.6% (active),33.1%,-7.71% (active),90.9%,10.3%,61%,61.4%,72.8%,56.1%,94.1%,33.9%
O=C(CS(=O)c1oc(-c2cccs2)nc1S(=O)(=O)c1ccc(Br)cc1)c1ccccc1 (stereo not given),92.6%,80.8,97.7,84.6%,93.6%,76%,81.4%,96.6,98.7%,106%,104%,95.3%,119%,105%,105%,99.2%,101%,87%,98.8%,99.5%
COc1cccc(Cc2nn3cc(-c4ccccc4)nc3s2)c1,97.4%,110,91.8,95.2%,105%,84.8%,70.3%,94.4,52%,106%,94.4%,27.7%,96.2%,78.9%,117%,89.2%,103%,102%,89.7%,84.1%
C#C[C@]1(O)CC[C@H]2[C@@H]3CC=C4c5sc(Nc6cc(F)ccc6F)nc5CC[C@]4(C)[C@H]3CC[C@@]21C,4.23% (active),49,50.9,0.529% (active),-54.4% (active),13.1%,1.36% (active),56.7,-71.9% (active),8.29% (active),-30.6% (active),4.14% (active),-19.9% (active),-20.6% (active),-58.5% (active),0.557% (active),-41.9% (active),-88.7% (active),0.483% (active),-22.1% (active)
CCOC(=O)NCCc1ccccc1,101%,107,93.2,99.7%,112%,82%,98.1%,89.6,112%,112%,118%,91.4%,110%,116%,115%,114%,98.3%,111%,100%,110%
